What all share (conditions): mRNA level, 48 h; actives raise or lower the signal
Read-out in experiment [1]: ATP-citrate lyase (ACLY), ACLY (gene 47)
As to the kind of experiment: LTEA_HepaRG_ACLY: Life Technologies and Expression Analysis (LTEA) Assay for ATP-citrate lyase (ACLY) using HepaRG (AID 2283466). In outline:
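Differentiated human HepaRG cells in serum-free induction medium exposed 48 h, in duplicate, to eight half-log concentrations from 100 uM top in 0.5% DMSO; ACLY mRNA measured by qRT-PCR, normalized to ACTB, GAPDH, POLR2A, fitted bidirectionally versus DMSO.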

Read-out in experiment [2]: Peroxisomal acyl-coenzyme A oxidase 1 (ACOX1) gene, ACOX1 (gene 51)
In words: LTEA_HepaRG_ACOX1: Life Technologies and Expression Analysis (LTEA) Assay for Peroxisomal acyl-coenzyme A oxidase 1 (ACOX1) gene using HepaRG (AID 2283467). In outline: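 Differentiated human HepaRG cells were exposed in duplicate for 48 h in serum-free induction medium to eight half-log concentrations up to 100 uM in 0.5% DMSO. ACOX1 mRNA was then quantified by TaqMan qRT-PCR, normalized to ACTB, GAPDH and POLR2A.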

Read-out in experiment [3]: Alkaline Phosphatase, Placental (ALPP) gene, ALPP (gene 250)
As to the kind of experiment: LTEA_HepaRG_ALPP: Life Technologies and Expression Analysis (LTEA) Assay for Alkaline Phosphatase, Placental (ALPP) gene using HepaRG (AID 2283468). The gist of the method: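 Expression of ALPP was quantified by qRT-PCR against three housekeeping genes in human HepaRG cultures treated for 48 h with an eight-point concentration series up to 100 uM. Activity in either direction was fitted relative to 0.5% DMSO.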

Read-out in experiment [4]: Bcl-2 (BAD) gene, BAD (gene 572)
In words: LTEA_HepaRG_BAD: Life Technologies and Expression Analysis (LTEA) Assay for Bcl-2 (BAD) gene using HepaRG (AID 2283469). The gist of the method: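 Differentiated human HepaRG cells in serum-free induction medium were exposed in duplicate for 48 h to eight concentrations (top 100 uM, half-log steps, 0.5% DMSO). BAD mRNA was quantified by qRT-PCR normalised to ACTB, GAPDH and POLR2A, with bidirectional fitting versus DMSO.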

Read-out in experiment [5]: Bcl-2 (BAX) gene, BAX (gene 581)
In words: LTEA_HepaRG_BAX: Life Technologies and Expression Analysis (LTEA) Assay for Bcl-2 (BAX) gene using HepaRG (AID 2283470). The gist of the method:
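HepaRG (human liver), 48 h exposure, duplicate wells. 8-pt curve, half-log from 100 uM, 0.5% DMSO. BAX transcript by TaqMan qRT-PCR; ACTB/GAPDH/POLR2A normalization; gain or loss vs DMSO baseline.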

Read-out in experiment [6]: adenosine kinase (ADK) gene, ADK (gene 132)
In words: LTEA_HepaRG_ADK: Life Technologies and Expression Analysis (LTEA) Assay for adenosine kinase (ADK) gene using HepaRG (AID 2283471). The gist of the method:
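Differentiated HepaRG cells dosed 48 h in serum-free induction medium, 0.5% DMSO vehicle, eight half-log concentrations from 100 uM, in duplicate. ADK mRNA by TaqMan qRT-PCR normalised to ACTB, GAPDH, POLR2A; bidirectional fit versus DMSO.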

Read-out in experiment [7]: Alpha-fetoprotein (AFP) gene, AFP (gene 174)
As to the kind of experiment: LTEA_HepaRG_AFP: Life Technologies and Expression Analysis (LTEA) Assay for Alpha-fetoprotein (AFP) gene using HepaRG (AID 2283472). The gist of the method:
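HepaRG, single lot; 48 h post-plating -> serum-free induction medium; cpd 8-pt, 100 uM top, half-log, 0.5% DMSO, duplicate, 48 h. RNA -> qRT-PCR AFP, norm ACTB/GAPDH/POLR2A. Bidirectional fit vs DMSO.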

Read-out in a further experiment: BCL2L11 (gene 10018)
In words: LTEA_HepaRG_BCL2L11: Life Technologies and Expression Analysis (LTEA) Assay for Bcl-2 (BCL2L11) gene using HepaRG (AID 2283473). The gist of the method: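 Cells were plated, cultured 48 h, switched to serum-free induction medium, then dosed in duplicate for 48 h at eight half-log concentrations up to 100 uM. Lysates underwent RNA isolation and TaqMan qRT-PCR; gain or loss versus DMSO was fitted.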

Read-out in experiment [8]: Apolipoprotein A-V (APOA5) gene, APOA5 (gene 116519)
In words: LTEA_HepaRG_APOA5: Life Technologies and Expression Analysis (LTEA) Assay for Apolipoprotein A-V (APOA5) gene using HepaRG (AID 2283474). In outline:
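Human liver HepaRG cells are treated 48 h with test chemicals (100 uM top, half-log dilutions, 0.5% DMSO). APOA5 mRNA induction or loss is measured by qRT-PCR relative to vehicle.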

Read-out in experiment [9]: Apoptosis regulator Bcl-2 (Homo sapiens) (UniProt P10415)
As to the kind of experiment: LTEA_HepaRG_BCL2: Life Technologies and Expression Analysis (LTEA) Assay for Bcl-2 gene using HepaRG (AID 2283475). In outline: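 HepaRG, plated 48 h then switched to serum-free induction medium; dosed 48 h, 8 conc. (max 100 uM, half-log steps), duplicate, 0.5% DMSO. Lysis in RLT, RNA isolated, TaqMan qRT-PCR for BCL2; ACTB/GAPDH/POLR2A normalisation; bidirectional fit vs DMSO.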

Read-out in experiment [10]: Bcl-2 (BID) gene, BID (gene 637)
In words: LTEA_HepaRG_BID: Life Technologies and Expression Analysis (LTEA) Assay for Bcl-2 (BID) gene using HepaRG (AID 2283476). The gist of the method:
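Transcript levels of BID, measured by qRT-PCR and normalized to three housekeeping genes, were fitted bidirectionally against DMSO controls. Cells were HepaRG, dosed 48 h at up to 100 uM.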

Read-out in another experiment: Caspase-3 (Homo sapiens) (UniProt P42574)
As to the kind of experiment: LTEA_HepaRG_CASP3: Life Technologies and Expression Analysis (LTEA) Assay for cysteine-aspartic acid protease (CASP3) using HepaRG (AID 2283477). In outline:
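In HepaRG liver cells dosed for 48 h at up to 100 uM (eight-point, duplicate), CASP3 expression changes are scored by qRT-PCR. Activity is fitted in both directions with 0.5% DMSO as baseline.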

Read-out in experiment [11]: Cytochrome P450 (CYP24A1), CYP24A1 (gene 1591)
As to the kind of experiment: LTEA_HepaRG_CYP24A1: Life Technologies and Expression Analysis (LTEA) Assay for Cytochrome P450 (CYP24A1) using HepaRG (AID 2283478). The gist of the method:
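Human liver HepaRG cultures receive each chemical for 48 h across an eight-point half-log series topping at 100 uM in 0.5% DMSO. Induction or suppression of CYP24A1 mRNA is scored relative to vehicle after housekeeping-gene normalization.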

Read-out in experiment [12]: Cytochrome P450 (CYP1A2), CYP1A2 (gene 1544)
As to the kind of experiment: LTEA_HepaRG_CYP1A2: Life Technologies and Expression Analysis (LTEA) Assay for Cytochrome P450 (CYP1A2) using HepaRG (AID 2283479). The gist of the method: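 Assesses CYP1A2 mRNA in human HepaRG liver cells after 48 h chemical exposure at up to 100 uM. Values come from qRT-PCR with bidirectional curve fitting relative to DMSO.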

Read-out in experiment [13]: cysteine-aspartic acid protease (CASP8), CASP8 (gene 841)
In words: LTEA_HepaRG_CASP8: Life Technologies and Expression Analysis (LTEA) Assay for cysteine-aspartic acid protease (CASP8) using HepaRG (AID 2283480). The gist of the method:
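Differentiated human HepaRG cells, plated 48 h then switched to serum-free induction medium, were exposed in duplicate for 48 h to 8 half-log concentrations up to 100 uM in 0.5% DMSO. CASP8 mRNA was quantified by qRT-PCR, normalized to ACTB/GAPDH/POLR2A.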

Read-out in experiment [14]: Cytochrome P450 (CYP2B6), CYP2B6 (gene 1555)
In words: LTEA_HepaRG_CYP2B6: Life Technologies and Expression Analysis (LTEA) Assay for Cytochrome P450 (CYP2B6) using HepaRG (AID 2283481). The gist of the method: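 Using 48 h treatment of HepaRG cells in serum-free induction medium, concentrations spanned half-log steps from 100 uM in 0.5% DMSO vehicle. CYP2B6 mRNA induction or loss is scored by qRT-PCR against DMSO.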

Read-out in experiment [15]: Cytochrome P450 2C19 (Homo sapiens) (UniProt P33261)
As to the kind of experiment: LTEA_HepaRG_CYP2C19: Life Technologies and Expression Analysis (LTEA) Assay for CYP2C19 using HepaRG (AID 2283482). In outline: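 Human HepaRG liver cells received test chemicals for 48 h (highest 100 uM, half-log dilutions in 0.5% DMSO). CYP2C19 mRNA induction or loss is read by multiplexed qRT-PCR and fitted in both directions versus vehicle.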

Read-out in another experiment: CYP2C8 (gene 1558)
In words: LTEA_HepaRG_CYP2C8: Life Technologies and Expression Analysis (LTEA) Assay for CYP2C8 using HepaRG (AID 2283483). In outline: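 Differentiated human HepaRG cells were exposed for 48 h in serum-free induction medium to eight half-log concentrations up to 100 uM in 0.5% DMSO, in duplicate. CYP2C8 mRNA was measured by TaqMan qRT-PCR, normalized to ACTB, GAPDH and POLR2A, and fitted bidirectionally against DMSO.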

Read-out in a further experiment: CYP2C9 (gene 1559)
As to the kind of experiment: LTEA_HepaRG_CYP2C9: Life Technologies and Expression Analysis (LTEA) Assay for CYP2C9 using HepaRG (AID 2283484). In outline: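 Differentiated human HepaRG cells were exposed 48 h in serum-free induction medium to eight half-log concentrations up to 100 uM in 0.5% DMSO. CYP2C9 mRNA was measured by qRT-PCR, normalized to ACTB, GAPDH and POLR2A, and fitted bidirectionally against DMSO.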

Read-out in another experiment: CYP2E1 (gene 1571)
In words: LTEA_HepaRG_CYP2E1: Life Technologies and Expression Analysis (LTEA) Assay for CYP2E1 using HepaRG (AID 2283485). In outline: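 Human liver line HepaRG, plated 48 h, then serum-free induction medium + chemical x 48 h; 8-pt CRC from 100 uM, half-log, 0.5% DMSO, n=2. Readout: CYP2E1 mRNA qRT-PCR vs ACTB/GAPDH/POLR2A; bidirectional fit vs DMSO.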

AC50 and outcome data for three compounds are collected here from PubChem BioAssay (EPA / NIEHS).

A word on the AC50: it is the concentration at which the activity in the assay is half-maximal.

Calls of active or inactive are those of the source. Rule for the calls: active = hit-call score of the fitted dose curve at least 0.9, where 1 is the maximum; inactive = score below 0.9.

Chain of Caspase-3 (Homo sapiens) (P42574 whole entry, looked up): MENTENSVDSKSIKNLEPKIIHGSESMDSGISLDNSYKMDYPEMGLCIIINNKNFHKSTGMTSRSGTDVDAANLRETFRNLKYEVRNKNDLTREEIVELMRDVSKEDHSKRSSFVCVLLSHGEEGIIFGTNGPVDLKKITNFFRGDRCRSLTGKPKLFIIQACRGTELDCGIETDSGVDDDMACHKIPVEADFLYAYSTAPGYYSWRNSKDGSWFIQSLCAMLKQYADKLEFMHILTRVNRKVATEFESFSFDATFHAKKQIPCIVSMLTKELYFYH
Chain of Apoptosis regulator Bcl-2 (Homo sapiens) (P10415 whole entry, looked up): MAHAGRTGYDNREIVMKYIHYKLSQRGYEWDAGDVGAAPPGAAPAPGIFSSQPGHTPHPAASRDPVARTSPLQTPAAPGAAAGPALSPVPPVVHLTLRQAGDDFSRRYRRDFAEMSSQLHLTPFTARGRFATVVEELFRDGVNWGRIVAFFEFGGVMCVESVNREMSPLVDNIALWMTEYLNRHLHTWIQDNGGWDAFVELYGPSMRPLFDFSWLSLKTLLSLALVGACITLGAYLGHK
Chain of Cytochrome P450 2C19 (Homo sapiens) (P33261 whole entry, looked up): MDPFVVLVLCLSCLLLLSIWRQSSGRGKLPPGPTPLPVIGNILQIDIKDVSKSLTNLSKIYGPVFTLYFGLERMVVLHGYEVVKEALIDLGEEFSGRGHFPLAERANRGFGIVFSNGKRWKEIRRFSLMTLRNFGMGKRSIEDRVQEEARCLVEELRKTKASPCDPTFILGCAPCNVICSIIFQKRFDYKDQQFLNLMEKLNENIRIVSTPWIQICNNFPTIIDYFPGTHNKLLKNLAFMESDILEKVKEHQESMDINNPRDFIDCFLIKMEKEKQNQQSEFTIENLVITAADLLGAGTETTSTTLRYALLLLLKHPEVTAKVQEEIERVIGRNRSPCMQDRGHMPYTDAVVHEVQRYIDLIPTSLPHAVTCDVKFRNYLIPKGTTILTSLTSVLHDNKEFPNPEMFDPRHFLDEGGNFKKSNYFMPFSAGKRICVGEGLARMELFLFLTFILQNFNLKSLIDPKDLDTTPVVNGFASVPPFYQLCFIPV

Turning to `C[C@]12CCC(=O)C=C1CC[C@@H]1[C@@H]2CC[C@]2(C)C(=O)CC[C@@H]12`, the AC50 in experiment [1] is 88.9 µM (active); in experiment [3], 29.8 µM (active); in [7] it was 50 µM (active); in experiment [8] it was 50 µM (active); in [10], 50 µM (active); in experiment [12], 50 µM (active). Also, the values for the AC50 (in experiment [15]; with CYP2E1 (gene 1571)) were 10.4 µM (active) and 1.16 µM (active), respectively. The compound was classed as inactive (in experiment [2]; in experiment [4]; in [5]; in experiment [6]; with BCL2L11 (gene 10018); in experiment [9]). The outcome (in the experiment with Caspase-3 (Homo sapiens); in [11]; in experiment [13]; in experiment [14]; with CYP2C8 (gene 1558); with CYP2C9 (gene 1559)) was inactive.

As for `Nc1ccc(-c2ccc(N)cc2)cc1`, the call in experiment [1], in experiment [2], in experiment [3], in [4], in [5] and in experiment [6] was inactive. Besides, the compound was classed as inactive (in experiment [7]; with BCL2L11 (gene 10018); in [8]; in [9]; in experiment [10]; with Caspase-3 (Homo sapiens)). The outcome (in experiment [11]; in [12]; in experiment [13]; in experiment [15]; with CYP2C8 (gene 1558)) was inactive. For the same compound, the concentration at half-maximal activity (AC50) in experiment [14] is 50 µM (active); with CYP2E1 (gene 1571), 12.3 µM (active).

For `CC(C)(c1ccccc1)c1ccc(O)cc1`, the compound was classed as inactive in [1], in experiment [2], in [3], in experiment [4], in [5] and in experiment [6]. The outcome (with BCL2L11 (gene 10018); in [9]; in experiment [10]; in the experiment with Caspase-3 (Homo sapiens); in [11]; in [13]) was inactive. In addition, the call (in experiment [15]; with CYP2C8 (gene 1558); in the experiment with CYP2E1 (gene 1571)) was inactive. Also, the concentration at half-maximal activity (AC50) in experiment [7] was 77.8 µM (active); in [8] it was 78.3 µM (active); in [12], 75.5 µM (active); in experiment [14] it was 11.8 µM (active).
